Assay outcomes as filed in PubChem BioAssay.
Pf apPOL block – Pf-apPOL DNA polymerase inhibition; AID 1794808; 210,000 tested, 0.25% active; Recombinant Pf-apPOL, molecular beacon fluorescence, 1.5 h; inhibition, % at 10 µM
mHTT CaM bind – mHTT-calmodulin interaction abrogation; inhibition, % at 15 µM; AlphaScreen His-mHTT/GST-CaM binding, luminescence; 190,000 tested, 3.6% active
Target sequence (P42858 whole entry, looked up, change not shown): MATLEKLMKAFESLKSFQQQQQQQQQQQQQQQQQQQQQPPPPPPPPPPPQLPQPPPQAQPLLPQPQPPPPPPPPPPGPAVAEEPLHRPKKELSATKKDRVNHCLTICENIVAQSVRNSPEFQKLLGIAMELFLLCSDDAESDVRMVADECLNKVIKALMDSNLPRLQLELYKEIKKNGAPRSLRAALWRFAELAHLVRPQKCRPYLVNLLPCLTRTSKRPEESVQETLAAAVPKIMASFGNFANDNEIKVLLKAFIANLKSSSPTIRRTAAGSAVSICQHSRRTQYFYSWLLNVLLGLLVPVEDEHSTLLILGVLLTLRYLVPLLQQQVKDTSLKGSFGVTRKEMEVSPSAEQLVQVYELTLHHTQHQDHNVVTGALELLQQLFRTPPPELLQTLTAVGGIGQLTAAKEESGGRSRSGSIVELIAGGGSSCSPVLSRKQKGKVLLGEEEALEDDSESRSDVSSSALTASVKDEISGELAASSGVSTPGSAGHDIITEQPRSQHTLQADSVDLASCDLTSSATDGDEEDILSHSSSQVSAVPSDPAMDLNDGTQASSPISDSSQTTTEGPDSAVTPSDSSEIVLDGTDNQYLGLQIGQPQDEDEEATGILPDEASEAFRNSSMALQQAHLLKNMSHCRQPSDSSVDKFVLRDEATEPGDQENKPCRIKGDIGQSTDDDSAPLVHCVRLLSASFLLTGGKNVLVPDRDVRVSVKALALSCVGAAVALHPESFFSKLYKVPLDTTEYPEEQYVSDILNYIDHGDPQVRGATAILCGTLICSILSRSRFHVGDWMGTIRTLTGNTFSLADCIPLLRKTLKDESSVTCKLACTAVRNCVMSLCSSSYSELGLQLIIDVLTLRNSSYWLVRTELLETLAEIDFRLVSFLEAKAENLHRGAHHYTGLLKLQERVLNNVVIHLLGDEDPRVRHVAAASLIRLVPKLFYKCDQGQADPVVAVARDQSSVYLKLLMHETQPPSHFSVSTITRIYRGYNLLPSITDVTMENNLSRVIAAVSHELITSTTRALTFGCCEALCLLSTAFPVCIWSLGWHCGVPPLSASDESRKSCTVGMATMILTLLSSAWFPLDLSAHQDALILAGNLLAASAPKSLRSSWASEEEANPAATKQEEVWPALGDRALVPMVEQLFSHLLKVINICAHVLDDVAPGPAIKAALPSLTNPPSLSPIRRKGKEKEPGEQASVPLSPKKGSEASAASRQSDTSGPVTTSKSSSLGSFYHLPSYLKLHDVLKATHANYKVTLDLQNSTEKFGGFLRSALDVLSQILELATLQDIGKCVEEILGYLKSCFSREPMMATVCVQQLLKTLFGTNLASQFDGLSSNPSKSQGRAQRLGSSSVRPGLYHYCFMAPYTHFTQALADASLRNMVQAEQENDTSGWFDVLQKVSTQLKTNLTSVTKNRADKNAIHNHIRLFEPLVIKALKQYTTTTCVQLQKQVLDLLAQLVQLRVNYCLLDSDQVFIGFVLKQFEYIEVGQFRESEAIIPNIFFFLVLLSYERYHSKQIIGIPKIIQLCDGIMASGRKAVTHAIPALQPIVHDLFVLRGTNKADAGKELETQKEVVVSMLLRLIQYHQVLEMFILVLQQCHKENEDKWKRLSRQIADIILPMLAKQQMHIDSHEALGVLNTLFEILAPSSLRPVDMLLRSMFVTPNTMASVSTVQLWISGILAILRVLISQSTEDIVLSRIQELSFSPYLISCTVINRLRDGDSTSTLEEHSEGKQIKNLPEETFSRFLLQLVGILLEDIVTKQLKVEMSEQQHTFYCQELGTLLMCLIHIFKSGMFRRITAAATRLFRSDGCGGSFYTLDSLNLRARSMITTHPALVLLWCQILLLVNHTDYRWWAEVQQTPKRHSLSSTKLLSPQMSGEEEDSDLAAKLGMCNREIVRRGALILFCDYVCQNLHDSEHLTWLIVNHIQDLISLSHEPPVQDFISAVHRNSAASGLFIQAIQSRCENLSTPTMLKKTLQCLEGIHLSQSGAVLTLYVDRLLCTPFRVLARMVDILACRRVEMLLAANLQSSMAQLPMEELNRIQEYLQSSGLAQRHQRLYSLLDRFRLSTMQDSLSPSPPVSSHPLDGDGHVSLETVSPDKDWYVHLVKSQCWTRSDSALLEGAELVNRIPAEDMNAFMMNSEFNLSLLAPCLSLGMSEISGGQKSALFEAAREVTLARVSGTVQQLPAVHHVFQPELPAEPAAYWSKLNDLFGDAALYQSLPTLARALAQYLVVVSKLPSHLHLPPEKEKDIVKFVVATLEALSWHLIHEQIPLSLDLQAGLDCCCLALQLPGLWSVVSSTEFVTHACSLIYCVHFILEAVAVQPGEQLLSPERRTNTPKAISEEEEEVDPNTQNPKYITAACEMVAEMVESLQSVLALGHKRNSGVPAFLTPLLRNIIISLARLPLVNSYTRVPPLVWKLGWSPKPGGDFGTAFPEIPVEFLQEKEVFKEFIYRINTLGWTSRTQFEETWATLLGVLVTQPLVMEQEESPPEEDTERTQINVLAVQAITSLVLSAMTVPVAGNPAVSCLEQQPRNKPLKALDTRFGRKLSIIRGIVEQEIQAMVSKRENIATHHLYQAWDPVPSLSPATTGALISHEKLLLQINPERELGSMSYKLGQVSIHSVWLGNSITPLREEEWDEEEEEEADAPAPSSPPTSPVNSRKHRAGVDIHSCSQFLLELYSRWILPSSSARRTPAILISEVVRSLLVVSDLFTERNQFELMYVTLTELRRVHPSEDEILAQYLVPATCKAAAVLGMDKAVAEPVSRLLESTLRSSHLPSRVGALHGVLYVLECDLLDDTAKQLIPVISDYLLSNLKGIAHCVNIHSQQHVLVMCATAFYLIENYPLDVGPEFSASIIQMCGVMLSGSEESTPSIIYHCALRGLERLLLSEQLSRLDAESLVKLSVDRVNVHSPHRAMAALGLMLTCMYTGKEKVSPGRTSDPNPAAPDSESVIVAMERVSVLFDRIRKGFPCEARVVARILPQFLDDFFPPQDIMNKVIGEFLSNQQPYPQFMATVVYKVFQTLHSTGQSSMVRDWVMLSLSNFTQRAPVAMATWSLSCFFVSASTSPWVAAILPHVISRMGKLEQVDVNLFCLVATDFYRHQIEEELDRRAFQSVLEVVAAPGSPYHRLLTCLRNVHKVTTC
Numbers stand for hits. A selection: hits, their analogues and other compounds. The true share with any hit is near 3.6%. Rule as the data show it: active = inhibition above about 50%; inactive = the rest.

`COc1ccc(C2CC(=O)C3=C(C2)Nc2ccccc2NC3c2ccc(C(F)(F)F)cc2)cc1` (configuration not stated) gave Pf apPOL block inactive and mHTT CaM bind 53.
Screening O=C(NCCc1ccccn1)c1cccc(N2CCNC(c3ccccc3)C2)n1 (configuration not stated) returned Pf apPOL block inactive and mHTT CaM bind inactive.
O=C1NC(=Nc2ccc(F)cc2)S/C1=C/c1cccs1 was read as Pf apPOL block inactive and mHTT CaM bind inactive.
`O=[N+]([O-])c1ccc(OCCN2CCOCC2)cc1` gave Pf apPOL block inactive and mHTT CaM bind inactive.
For O=C(Nc1ccc(C(F)(F)F)cc1)c1coc(=O)c2ccccc12 the results were Pf apPOL block inactive and mHTT CaM bind inactive.
For O=C(CSc1ccc(-c2ccc(-n3ccnc3)cc2)nn1)Nc1nccs1 the results were Pf apPOL block inactive and mHTT CaM bind inactive.
For Cc1cccc(NC2=C(N3CCOCC3)C(=O)c3ccccc3C2=O)c1 the results were Pf apPOL block inactive and mHTT CaM bind inactive.
O=C1c2ccccc2C(=O)c2c1cccc2S(=O)(=O)Nc1ccc(Cl)cc1 was read as Pf apPOL block inactive and mHTT CaM bind 70.
For O=S(=O)(c1ccc(F)cc1)N1CCCc2ccccc21 the results were Pf apPOL block inactive and mHTT CaM bind inactive.
`COc1cccc(N2CCN(C(=O)c3csc(-c4cccnc4)n3)CC2)c1` gave Pf apPOL block inactive and mHTT CaM bind inactive.
CCCC1=NN2C(=N)/C(=C/c3ccccc3)C(=O)N=C2S1 was read as Pf apPOL block inactive and mHTT CaM bind inactive.
`CC1=C(C(=O)Nc2ccc(Br)c(C)c2)C2(CCC(C)CC2)OC1=O` (configuration not stated) gave Pf apPOL block inactive and mHTT CaM bind 99.0.
O=[N+]([O-])c1ccc(CNCc2ccc3c(c2)OCO3)cc1 was read as Pf apPOL block inactive and mHTT CaM bind inactive.
For COc1ccc(NC(=O)CN2C(=O)C3CCCCN3C(=O)c3ccccc32)cc1F (configuration not stated) the results were Pf apPOL block inactive and mHTT CaM bind inactive.
For CC1(C)C(C=C(Cl)Cl)C1C(=O)Nc1sc2c(c1C#N)CCC2 (configuration not stated) the results were Pf apPOL block inactive and mHTT CaM bind inactive.
`CC(=O)C1=C(C)NC(SCC(=O)c2cccc([N+](=O)[O-])c2)=C(C#N)C1c1ccc(Cl)cc1` (configuration not stated) gave Pf apPOL block inactive and mHTT CaM bind 56.
Cc1ccc(NC(=O)c2ccc([N+](=O)[O-])c(C)c2)cc1Cl was read as Pf apPOL block inactive and mHTT CaM bind inactive.
For c1ccc(COc2ccc(OCCCCN3CCOCC3)cc2)cc1 the results were Pf apPOL block inactive and mHTT CaM bind inactive.
`Cc1ccc2c(Nc3ccc(F)cc3C)c(-c3nc(C)no3)cnc2n1` gave Pf apPOL block inactive and mHTT CaM bind 57.6.
`CC(=O)N1CCC2(CC1)N=C(c1ccccc1O)CC(c1ccc(F)c(Cl)c1)N2` (configuration not stated) gave Pf apPOL block inactive and mHTT CaM bind 69.
CCOc1ccc(C(=O)N2CCCC(c3nc(-c4cccc(NC(=O)CC)c4)no3)C2)cc1 (configuration not stated) was read as Pf apPOL block inactive and mHTT CaM bind inactive.
For CN(C)C(C)(C)C#CC(O)(c1ccccc1)c1ccccc1 the results were Pf apPOL block inactive and mHTT CaM bind inactive.
For Cn1nc(C(=O)NCc2ccccc2)c2c1CCN(C(=O)c1ccc(Cl)cc1)C2 the results were Pf apPOL block inactive and mHTT CaM bind inactive.
Screening COc1ccc(OC)c(N(CC(=O)NCc2ccccn2)S(C)(=O)=O)c1 returned Pf apPOL block inactive and mHTT CaM bind inactive.
CCOc1ccc(C(=O)NC2CCCC2)cc1Cl was read as Pf apPOL block inactive and mHTT CaM bind inactive.
For COc1ccccc1NC(=O)C1CC(=O)N(c2cccc(NC(C)=O)c2)C1 (configuration not stated) the results were Pf apPOL block inactive and mHTT CaM bind inactive.
`CC1CCCN(CN2C(=O)C(=Nc3ccc(Br)cc3)c3ccccc32)C1` (configuration not stated) gave Pf apPOL block inactive and mHTT CaM bind inactive.
For Cc1ccc(C2=N/C(=C\c3cccc(Br)c3)C(=O)O2)cc1[N+](=O)[O-] the results were Pf apPOL block inactive and mHTT CaM bind 51.
`N#Cc1cccc(-c2cn3c(n2)N(C(=O)Cc2ccsc2)CCC3)c1` gave Pf apPOL block inactive and mHTT CaM bind inactive.
Screening CC1=NN(c2cc(Cl)ccc2Cl)C(=O)/C1=C/c1cccn1-c1ccc(S(N)(=O)=O)cc1 returned Pf apPOL block inactive and mHTT CaM bind 63.
For Cc1nn(C)c(C)c1-c1cc2n(n1)CCCN(C(=O)C1CC1)C2 the results were Pf apPOL block inactive and mHTT CaM bind inactive.
Cc1ccc(NC(=O)c2ccc(-c3cncnc3)nc2)cc1 was read as Pf apPOL block inactive and mHTT CaM bind inactive.
`COc1ccc(C(NC(=O)c2ccccc2)NC(=O)c2ccccc2)c(OC)c1` gave Pf apPOL block inactive and mHTT CaM bind inactive.
c1ccc2c(CSc3nc4ccccc4o3)cccc2c1 was read as mHTT CaM bind inactive.
CC(C)(C)c1cc(-c2cc(C(C)(C)C)c(O)c(C(C)(C)C)c2)cc(C(C)(C)C)c1O was read as Pf apPOL block inactive.
For COc1ccc(Cl)cc1C(=O)N1CCc2c(nc3cc(-c4ccccc4)[nH]n3c2=O)C1 the results were Pf apPOL block inactive and mHTT CaM bind inactive.
Screening O=C(Nc1c(Cl)c(Cl)c(O)c(Cl)c1Cl)c1ccccc1 returned Pf apPOL block inactive and mHTT CaM bind 85.
`Cc1ccc2ccc3ccc(C)nc3c2n1` gave mHTT CaM bind inactive.
`COCCN=C1Nc2ccccc2NC12CCCN(C(=O)Cc1ccccc1F)C2` (configuration not stated) gave Pf apPOL block inactive and mHTT CaM bind 100.
`Cc1onc(-c2c(Cl)cccc2Cl)c1C(=O)N1CCN(c2ccc(Cl)cc2)CC1` gave Pf apPOL block inactive and mHTT CaM bind inactive.
For O=C(CC1c2ccccc2C=C(c2ccsc2)N1c1ccc(-c2cccnc2)cc1)C1CC1 (configuration not stated) the results were Pf apPOL block inactive and mHTT CaM bind 84.1.
For COc1ccccc1OCCCCOc1ccccc1C(C)=O the results were Pf apPOL block inactive and mHTT CaM bind inactive.
`O=S(=O)(NCCSCc1ccco1)c1ccc2c(c1)OCCO2` gave Pf apPOL block inactive and mHTT CaM bind inactive.
Screening O=C(Nc1ncccc1O)c1c(O)c2cccc3c2n(c1=O)CC3 returned Pf apPOL block inactive and mHTT CaM bind 52.
`Cc1[nH]nc(-c2ccc(O)c(O)c2O)c1-c1ccccc1` gave Pf apPOL block inactive and mHTT CaM bind 91.2.
Screening Cc1cccc(N2CCN(C(=O)c3noc4c3CCCC4)CC2)c1C returned Pf apPOL block inactive and mHTT CaM bind inactive.
Cc1cccc(CNC(=O)c2nn(C)c3c2CN(C(=O)c2ccco2)CC3)c1 was read as Pf apPOL block inactive and mHTT CaM bind 72.
`O=C(CC1CCN(C(=O)c2ccccc2Cl)CC1)NCCc1c[nH]c2ccccc12` gave Pf apPOL block inactive and mHTT CaM bind 70.8.
Screening Cn1cnnc1SCCNC(=O)c1ccc2c(c1)ncn2-c1ccccc1 returned Pf apPOL block inactive and mHTT CaM bind inactive.
